Assay outcomes deposited in PubChem BioAssay by National Center for Advancing Translational Sciences (NCATS).
Cruzain Triton: cruzain (T. cruzi) inhibition with detergent; 200,000 tested, 0.43% active; P25779; AID 1478; Potency, µM, for inactives: max response, negative = inhibition, hits mostly inhibitors; purified cruzain, Z-FR-AMC fluorescence, 0.01% Triton;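 further: plate controls were neutral wells for no effect and buffer without enzyme for full effect; nearly all actives have a fitted effect of over 40% in size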
Target sequence (P25779 123-467 limits assumed): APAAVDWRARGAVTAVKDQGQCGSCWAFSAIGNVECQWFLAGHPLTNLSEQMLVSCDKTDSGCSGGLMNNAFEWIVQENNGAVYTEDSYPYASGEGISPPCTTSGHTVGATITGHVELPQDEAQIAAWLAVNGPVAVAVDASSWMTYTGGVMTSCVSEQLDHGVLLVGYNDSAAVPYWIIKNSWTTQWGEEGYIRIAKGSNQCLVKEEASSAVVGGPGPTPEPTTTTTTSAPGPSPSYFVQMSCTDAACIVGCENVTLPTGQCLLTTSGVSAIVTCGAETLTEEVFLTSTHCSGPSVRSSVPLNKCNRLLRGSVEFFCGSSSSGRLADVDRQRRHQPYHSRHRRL
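Cysteine protease activity tested under reducing, mildly acidic conditions (100 mM sodium acetate pH 5.5, 5 mM DTT) plus 0.01% Triton X-100. Cruzain 1.5 nM; substrate Z-FR-AMC 2 uM; 15 min compound preincubation at room temperature.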
Cruzain noTriton: blocks cruzain activity in detergent-free assay; P25779; purified cruzain, Z-FR-AMC fluorescence, no detergent; Potency, µM, for inactives: max response, negative = inhibition, usual class: inhibitors; 200,000 tested, 2.3% active; AID 1476;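 further: plate controls were enzyme without inhibitor for no effect and buffer without enzyme for full effect; nearly all actives have a fitted effect of over 40% in size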
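Detergent-free condition (0.00005% Triton X-100) in acetate buffer pH 5.5 with DTT. 1.5 nM enzyme and compound were pre-mixed 15 min, then 2 uM Z-FR-AMC substrate added; reaction progress from fluorescence change between first and third reads (60 s).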
Starred values were filed as active, the others as inactive; u = inconclusive. This is a sample that favours compounds with a hit; in the whole collection about 2.6% have one here. The call rests on the fitted dose curve; in most records, active means well fitted curve in the direction sought with a large enough effect; inconclusive means small, poorly fitted or top-dose-only effect, or another doubt; inactive means no such curve, though single readings can be large; an effect the other way counts as inactive or inconclusive. Potency means the concentration at half of the fitted maximal effect.

SMILES	Cruzain Triton	Cruzain noTriton
COC(=O)c1sccc1S(=O)(=O)N1CCN(c2ccc(C(C)=O)cc2)CC1	-4%	-7%
N#Cc1c(/N=C/c2cc3ccccc3s2)sc2c1CCC2	-5%	13µM*
Cc1cn([C@H]2C[C@H](O)[C@@H](COC(N)=O)O2)c(=O)[nH]c1=O	2%	-6%
O=C(Nc1ccc(Cl)cc1)OCCN1CCN(Cc2ccccc2)CCC1=O	0%	7%
COc1ccc(NC(=O)Nc2nnc(-c3ccccc3SCc3ccccc3)s2)cc1	8%	10µM*
CCCCOc1ccc(C2C(=O)N(C3CCCCC3)CC(=O)N2CCCC)cc1 (stereo not given)	1%	2%
COc1ccc(NC(=O)CCS(=O)(=O)c2ccc3nc(C)sc3c2)cc1Cl	-3%	0%
CCOc1ccccc1NC(=O)CN(CCc1ccccc1)S(=O)(=O)c1ccc(C)cc1	-4%	-22%
O=c1c(-c2ccccc2)coc2cc(O)cc(O)c12	5%	9%
COc1ccccc1/C=C/c1nc(C#N)c(NCC(C)C)o1	7%	27%
Cc1ccc(-c2cc(C(=O)Nc3cc(C)ccc3C)[nH]n2)c(O)c1	-1%	13µM*
COc1ccc(NC(=O)c2cc3ccccn3n2)cc1	-1%	-10%
Cc1ccc(/C=C2/CCc3c([nH]c4ccccc34)C2=O)cc1	6%	32µM*
Cc1ccc(-c2nc3cc(NC(=O)c4cc(Br)ccc4Cl)ccc3o2)cc1	-1%	-26%
CCCCN(C)S(=O)(=O)c1ccc(NC2=NS(=O)(=O)c3ccccc32)cc1	-2%	6%
Cc1nc(N2CCOCC2)c2nc(-c3ccccc3)n(CC3CCN(C)CC3)c2n1	7%	-1%
Cc1cc(C)c(NC(=O)CSc2ccc(-c3sc(-c4ccccc4)nc3C)nn2)c(C)c1	0%	-5%
COCCNC(=O)c1ccc(-n2c(-c3ccccc3)cc3c2CCCCC3)cc1	-7%	-24%
Cc1ccc(CCNC(=O)c2ccc(Cn3c(=O)c4cccn4c4cccnc43)cc2)cc1	0%	-20%
CCCCOC(=O)c1ccc(NC(=O)c2cc(-c3ccccc3)on2)cc1	-1%	-5%
Cc1ccc(OCCCn2c(CCNC(=O)C3CCCCC3)nc3ccccc32)c(C)c1	2.5µM*	-3%
COc1ccc(C2CC(c3ccccc3)=NN2C(=O)COC(=O)C2CC2)cc1 (stereo not given)	-8%	0%
CCOC(=O)c1oc2ccccc2c1NC(=O)COc1cccc(OC)c1	6%	0%
Cc1nn(C)c2c1c(C(F)(F)F)cc(=O)n2C(C)C(=O)NCCc1ccccc1 (stereo not given)	-8%	u
COC(=O)Cn1c(=NC(=O)c2sc3ccccc3c2Cl)sc2cc(S(N)(=O)=O)ccc21	-5%	-18%
SMILES	Cruzain Triton	Cruzain noTriton
COc1ccc(NS(=O)(=O)c2ccc(N/N=C(\C)c3ccncc3)c([N+](=O)[O-])c2)cc1	-8%	13µM*
COc1cc2ccccc2cc1C(=O)Nc1ccccc1N1CCN(S(C)(=O)=O)CC1	-6%	25µM*
COc1ccc(C2CC(c3ccccc3)=NN2C(=O)COC(=O)CNC(=O)c2ccccc2)cc1 (stereo not given)	8.9µM*	10µM*
N#C/C(=C\c1ccc(-c2ccc(F)cc2)o1)C(=O)Nc1nc(-c2cccs2)cs1	5%	6.3µM*
CN(Cc1ccco1)c1ncnc2ccc(-c3cccc(NS(C)(=O)=O)c3)cc12	-12%	-10%
COC(=O)c1sc(N2C(=O)c3oc4cc(C)c(C)cc4c(=O)c3C2c2ccccc2F)nc1C (stereo not given)	-1%	1%
COc1cccc(-c2csc(N3CCN(C(=S)Nc4ccc(Cl)cc4)CC3)n2)c1	7%	25µM*
CCn1c(CCNC(=O)c2ccc(F)cc2)nc2ccccc21	22µM*	2.5µM*
Cc1ccc(NC(=S)NC(=O)c2ccc(-c3ccc(Cl)cc3)o2)c(O)c1	0%	-26%
O=C(CCCOc1ccc(Cl)cc1Cl)NNC(=O)c1ccc(NC(=O)c2ccccc2)cc1	-4%	4µM*
O=c1c2ccccc2c2c(O)nc(-c3ccccc3)n2n1Cc1ccccc1	1%	4µM*
COC(=O)c1ccccc1NC(=O)c1ccc(-c2ccc(Br)cc2)o1	-13%	7.9µM*
CCSc1n[nH]c2nc3c(c(=O)n12)C1(CCCC1)Cc1ccccc1-3	2%	u
CCNc1ncc2nc(-c3ccc(OC)cc3)c(=O)n(Cc3cccc(OC)c3)c2n1	2%	-8%
CC(=O)Nc1ccc(OC(=O)c2cc3cc(Br)ccc3oc2=O)cc1	0%	0%
COc1ccc(OCc2ccc(-c3nc(C#N)c(NCc4ccc(F)cc4)o3)o2)cc1	-5%	0%
CC1CCc2c(sc(NC(=O)C3c4ccccc4Oc4ccccc43)c2C#N)C1 (stereo not given)	-4%	-24%
Cc1nn(-c2ccccc2)c2nc(C3CC3)cc(C(=O)Nc3ccccc3F)c12	-4%	u
Cc1ccc(Cc2cnc(NC(=O)/C(C#N)=C/c3ccc(-c4ccc([N+](=O)[O-])cc4)o3)s2)cc1	1%	2.5µM*
CCOc1ccccc1C(=O)Nc1ccc(S(=O)(=O)N(Cc2ccccc2)c2ccccc2)cc1	4%	28%
CCOc1ccc(NCc2cccn2-c2nnc(N3CCC(C(=O)NCCc4ccc(OC)c(OC)c4)CC3)s2)cc1	2%	u
CCCN(C(=O)Cn1nc(Cc2ccncc2)c2ccccc2c1=O)c1ccccc1C	-4%	18%
Cc1ccc(S(=O)(=O)c2nc(S(=O)(=O)c3ccc(C)cc3)c(NCc3ccco3)s2)cc1	0%	32µM*
CCCCCCSc1nnc2c(n1)OC(C)Nc1ccc(Br)cc1-2 (stereo not given)	-6%	-2%
COc1cccc2c1C(=O)c1c(O)c3c(c(O)c1C2=O)C[C@@](O)(C(=O)CO)C[C@H]3O[C@H]1C[C@@H](N)[C@H](O)[C@@H](C)O1.[W]	3%	7%
SMILES	Cruzain Triton	Cruzain noTriton
CNC1=CN=C(c2ccccc2)c2cc(Cl)ccc2N1	0%	-5%
CCC(=O)Oc1oc(-c2ccccc2)nc1C=Nc1ccccc1OC	-18%	-15%
CC(C)N(C(=O)COC(=O)CNC(=O)c1ccc(Br)cc1)c1ccccc1	16µM*	16µM*
CCC(C)(C)C1CCc2c(sc(NC(=O)C3c4ccccc4Oc4ccccc43)c2C(N)=O)C1 (stereo not given)	-2%	-2%
COCCn1c(-c2cc(OC)c(OC)c(OC)c2)nc2nc3ccccc3nc21	5%	-4%
COCCNC(=O)Nc1ccc2nc(-c3cccs3)c(-c3cccs3)nc2c1	-10%	u
C(=N\Nc1nc(-c2ccccc2)cs1)/c1cccnc1	-8%	-8%
O=[N+]([O-])c1ccccc1N/N=C\c1ccccc1Cl	-3%	20µM*
COc1cc(OC)c2c(-c3cccc(-c4ccc(OC)c(F)c4)c3)cc(=O)oc2c1	0%	32µM*
O=C(CCN1C(=O)COc2ccccc21)NCc1ccco1	1%	-7%
CCN(CC)c1ccc(C(=O)N2CCc3c([nH]c4ccccc34)C2c2ccc(F)cc2)cc1 (stereo not given)	1%	16µM*
